High-throughput results: PubChem BioAssay, National Center for Advancing Translational Sciences (NCATS)
DRD3 agonist: qHTS of D3 Dopamine Receptor Agonist: qHTS. max activation, %. 410,000 compounds, 0.58% hits. AID 652048, 2013. D(3) dopamine receptor (Homo sapiens), P35462. D3R DiscoveRx beta-arrestin cells, luminescence, 90 min; in the data active = max activation above about 30%; also: 0% is about no effect
Target sequence (P35462 whole entry, looked up): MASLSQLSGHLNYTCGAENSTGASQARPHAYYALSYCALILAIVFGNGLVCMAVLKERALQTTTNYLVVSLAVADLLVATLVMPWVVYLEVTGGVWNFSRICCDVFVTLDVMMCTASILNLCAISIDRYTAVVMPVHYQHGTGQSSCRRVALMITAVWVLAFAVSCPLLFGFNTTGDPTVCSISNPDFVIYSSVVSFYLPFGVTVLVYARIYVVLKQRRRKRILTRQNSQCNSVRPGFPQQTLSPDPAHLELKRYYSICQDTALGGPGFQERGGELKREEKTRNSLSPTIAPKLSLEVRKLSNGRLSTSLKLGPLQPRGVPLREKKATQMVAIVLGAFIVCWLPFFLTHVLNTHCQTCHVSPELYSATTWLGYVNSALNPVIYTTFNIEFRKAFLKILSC
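Agonist-mode cell screen: cells plated at 1500/well and incubated overnight at 37 °C, then exposed to library compounds for 90 min at 37 °C. Detection reagent was added for 30–60 min at room temperature, and luminescence was read.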
D1 antagonist: Antagonist of Human D 1 Dopamine Receptor: qHTS; D(1A) dopamine receptor (Homo sapiens), P21728; HEK293 TREx D1 cells, calcium flux, dopamine EC80; stronger effect = lower value; AID 504652, 2011; activity change, negative = inhibition, % at 10 µM; 360,000 compounds, 3.2% hits; in the data active = activity change below about -30%; also: % is scaled to controls: 0 for no effect and ±100 for the full control effect
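Using tetracycline-induced force-coupled D1 Hek293 cells and a calcium dye, signals were followed for 180 s after compound, then for 180 s after EC80 dopamine, to detect inhibitors.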
D1 PAM: Potentiators of Human D1 Dopamine Receptor: qHTS; 360,000 compounds, 0.036% hits; D(1A) dopamine receptor (Homo sapiens), P21728; HEK293 TREx D1 cells, calcium flux, dopamine EC20 potentiation; potentiation, % at 10 µM; in the data active = potentiation above about 30%; also: 0% is about no effect
D1 ag: Allosteric Agonists of the Human D1 Dopamine Receptor: qHTS | D(1A) dopamine receptor (Homo sapiens), P21728 | HEK293 T-REx D1 cells, calcium flux, agonist mode | activation, % at 2 µM | 360,000 compounds, 1% hits; in the data active = activation above about 30%; also: 0% is about no effect
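Inducible HEK293 T-REx D1 cells, force-coupled to calcium signalling, were plated at 4000 cells/well with tetracycline and held overnight at 30 C. After no-wash calcium dye loading, compound-evoked calcium rise over 180 s flagged agonists.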
DRD3 antagonist: qHTS of D3 Dopamine Receptor Antagonist: qHTS | AID 652054, 2013 | D(3) dopamine receptor (Homo sapiens), P35462 | D3R cells, DiscoveRx beta-arrestin luminescence, antagonist mode; stronger effect = lower value | max response, negative = inhibition, % | 360,000 compounds, 2.5% hits; in the data active = max response below about -50%; inconclusive = no clear call, values can overlap the other calls; also: % is scaled to controls: 0 for no effect and ±100 for the full control effect
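Cells expressing the human receptor were seeded at 1500 cells/well, incubated overnight at 37 degrees C in 5% CO2, then exposed to library compounds with dopamine controls for 90 minutes at 37 degrees C before luminescent detection.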
An asterisk follows results filed as active; ? = inconclusive; · = no result shown; ! = not confirmed by another sample. Most compounds without a hit are left out; they make up all but 6.1% or so of the library.

SMILES | DRD3 agonist | D1 antagonist | D1 PAM | D1 ag | DRD3 antagonist
COc1cccc(NC(=O)C2CCN(S(=O)(=O)c3c(C)noc3C)CC2)c1 | -6 | -21 | 2 | 2 | ·
CCc1nc(SCC(=O)N2CCOCC2)c2c(=O)n(C)c(=O)n(C)c2n1 | -2 | -4 | 0 | 4 | 2
Cc1ccc(N2CC(C(=O)Nc3ccc(Br)cc3)CC2=O)cc1 (configuration not stated) | -4 | -14 | -1 | 2 | ·
FC(F)(F)Oc1ccccc1C(c1nnnn1-c1ccc2c(c1)OCCO2)N1CCN(C/C=C/c2ccccc2)CC1 (configuration not stated) | -14 | · | · | · | -57*
CCCn1c(=O)c(C(=O)Nc2ncccc2C)c(O)c2ccccc21 | 7 | -16 | 0 | 49* | 4
CCN(CC)c1ccc(NS(=O)(=O)c2cc3[nH]c(=O)c(=O)[nH]c3cc2C)c(C)c1 | 10 | -38* | -2 | 1 | ·
O=c1c2c3c(sc2nc(NCCOCCO)n1Cc1ccco1)CCCCC3 | 4 | 7 | -1 | 4 | 14
NS(=O)(=O)c1ccc(N/N=C/c2ccc(C(=O)O)cc2)c([N+](=O)[O-])c1 | 0 | 6 | -3 | 1 | -51*
O=C(Nc1ccc(N2CCN(C(=O)c3ccco3)CC2)cc1)c1ccc(F)cc1 | 0 | 3 | -12 | 0 | 6
NC(=O)CCN1CCCCC1 | 0 | -4 | -4 | 4 | 3
Brc1ccccc1OCCNCc1ccccc1 | 4 | -75* | -16 | 13 | -71*
COc1ccc(CN(C)c2ccc(-c3nc(C)no3)cc2[N+](=O)[O-])cc1 | -18 | -25 | -1 | 6 | ·
O=c1cc(-c2ccc(F)cc2)nc(SCc2nc(-c3cccc(Cl)c3)no2)[nH]1 | -8 | -2 | -2 | 1 | ·
O=C(CN1CCOCC1)Nc1nc2ccc(F)cc2s1 | 2 | 2 | 5 | 2 | -7
Cc1ccccc1Nc1nc(N)nc(COC(=O)c2ccc(O)cc2)n1 | 3 | -43* | -10 | 17 | -13
N#Cc1nc(COc2ccccc2)oc1N1CCN(Cc2ccccc2)CC1 | 5 | -5 | -3 | 3 | 9
CC(=O)CN1C(=O)NC2(CCCc3ccccc32)C1=O (configuration not stated) | 5 | 11 | 7 | 1 | 8
CCCOc1ccc(C2C(=O)N(C3CCCCCC3)CC(=O)N2C(C)C)cc1OC (configuration not stated) | -5 | -9 | 0 | -4 | ·
COc1ccnc(CSC(N)=Nc2ccccc2OC)c1 | -3 | -15 | -7 | 2 | -75*
NC(=O)C1=C[C@@H](c2ccc(C(F)(F)F)cc2)C[C@@H](OCc2ccc(CO)cc2)O1 | -7 | -13 | 0 | -3 | -56*
COc1cccc(C(=O)Nc2nc3c(s2)CN(C)CC3)c1 | 5 | 9 | -3 | 99* | -5
c1ccc(CCNCCOc2ccccc2)cc1 | -3 | -53* | -11 | 1 | ?
COc1cc(/C=C/c2ccc3cccc(O)c3n2)c(Br)cc1O | · | -12 | 3 | 13 | ·
N=c1n(Cc2ccc(Cl)cc2)c2ccccc2n1CC(O)COc1ccccc1 (configuration not stated) | 12 | -6 | -3 | 68* | 11
CCN(CC)CCOc1ccccc1OC | -31 | 12 | -14 | 3 | -9
SMILES | DRD3 agonist | D1 antagonist | D1 PAM | D1 ag | DRD3 antagonist
O=C(NCCCN1CCOCC1)c1ccc2c(c1)N(Cc1cccc(Cl)c1)C(=O)c1ccccc1S2=O (configuration not stated) | -2 | 15 | -6 | 5 | -6
O=C(CN1CCN(C(=O)CCC(=O)N2CCC(c3ccccc3)=N2)CC1)Nc1ccc(F)cc1 | -12 | -41* | -6 | 4 | -16
O=C(Nc1ccnn1C1CCN(Cc2ccc3nonc3c2)CC1)c1cccc(F)c1 | -7 | -39* | 1 | 8 | -22
CCCN1C(=O)C(=O)c2cc(C)ccc21 | -31 | · | · | · | -11
O=c1c2[nH]c3cccc(Cl)c3c2ncn1CC1CCCO1 (configuration not stated) | -7 | -30* | -9 | 2 | 0
O=C(Cn1c(=O)oc2cc(S(=O)(=O)N3CCCC3)ccc21)Nc1cccc(C(F)(F)F)c1 | 4 | -39* | -3 | 11 | 0
CN(C)CCOC(c1ccccc1)c1ccccc1 (tested in a mixture with another compound) | -77 | -30 | -5 | 5 | -67*
Cc1cc(NC(=O)C2CC=CCC2C(=O)O)no1 (configuration not stated) | 2 | 6 | -2 | -1 | -54*
CCCCNC(=O)CSc1nnc(-c2ccc(S(=O)(=O)N3CCCC3)cc2)n1C | 1 | -68* | -7 | -2 | -18
CCOc1cccc(-c2cc(C(=O)Nc3ccon3)c3ccccc3n2)c1 | 25 | -5 | -2 | -2 | 28
CCCNC(=O)COCc1cc(-c2ccc(F)cc2)on1 | 0 | 2 | -6 | 4 | ·
CN(C)CCOC(c1ccccc1)c1ccccc1 | -71 | -28 | -1 | 6 | -52*!
CN1C(=O)c2ccccc2Sc2ccc(NC(=O)N3CCN(c4ccccc4F)CC3)cc21 | -13 | 8 | -1 | -2 | ·
C[C@H]1CNC(=O)c2c(C(=O)N3CCN(C(=O)OC(C)(C)C)CC3)ncn21 | -13 | · | · | · | -55*
O=C(CN1C(=O)c2ccccc2C1=O)N1CCN(C(=O)c2ccco2)CC1 | -9 | 0 | 1 | 0 | -11
O=[N+]([O-])c1cc(CSC2=NCCN2)ccc1O | 1 | -55* | 2 | 0 | -12
CCOc1ccccc1CNC(=O)CSc1n[nH]c(-c2ccccc2)n1 | 6 | -3 | 0 | -1 | ·
CC(C)C(=O)NC(=S)Nc1ccc(S(=O)(=O)NC2CCCCC2)cc1 | -10 | -32* | -5 | 11 | -17
CCN1C(=O)/C(=C\C=C\c2ccccc2[N+](=O)[O-])SC1=S | 0 | -5 | -1 | 3 | -12
COc1cc(C(CC(=O)NCc2ccc(F)cc2)N2Cc3ccccc3C2=O)cc(OC)c1OC (configuration not stated) | 3 | 0 | -1 | -1 | ·
O=C(N/N=C/c1ccncc1)c1ccncc1 | -10 | · | · | · | -8
